From PubChem BioAssay
Anthrax LF prot = inhibitors of Bacillus anthracis lethal factor protease; multiplex microsphere protease cleavage assay, LF; inhibition, % at 10 µM; AID 588501; actives 0.12% (n = 360,000); also: plate controls were buffer without enzyme for full effect and enzyme alone for no effect
MazEF act = MazEF (E. coli) toxin RNase activation | FAM/BHQ RNA-DNA oligo cleavage fluorescence, 5 h | actives 0.32% (n = 350,000) | activation, % at 20 µM | P0AE70 | AID 504720; in the data active = activation above about 50%
BoNT A protease = BoNT A light chain protease inhibition; multiplex microsphere protease substrate cleavage, flow cytometry; inhibition, % at 10 µM; actives 0.17% (n = 360,000); AID 588499; also: plate controls were buffer without enzyme for full effect and enzyme alone for no effect
Autofluor counter = flagged as autofluorescent in microsphere protease counterscreen. compound autofluorescence counterscreen, microsphere flow cytometry; hits give high values. fluorescence intensity (no concentration beside the values). actives 3.1% (n = 360,000); in the data active = fluorescence intensity above about 16000; inconclusive = no clear call, values can overlap the other calls
BoNT F protease = inhibitors of Botulinum neurotoxin F light chain protease. Multiplex microsphere protease cleavage assay, flow cytometry. inhibition, % at 10 µM. actives 0.22% (n = 360,000). AID 588497; in the data active = inhibition above about 35%, passing the limit was not always enough; inconclusive = no clear call, values can overlap the other calls; also: plate controls were buffer without enzyme for full effect and enzyme alone for no effect
* = called active by the depositor; ? = inconclusive; . = no result given. Most compounds without a hit are left out; they make up all but 3.7% or so of the library. Rule as the data show it, unless noted: active = inhibition above about 30%; inconclusive = no clear call, values can overlap the other calls; inactive = below that.

SMILES	Anthrax LF prot	MazEF act	BoNT A protease	Autofluor counter	BoNT F protease
Cc1ccc(C(=O)OCC(=O)Nc2cc(S(C)(=O)=O)ccc2Cl)cc1S(=O)(=O)N1CCCCC1	0	3	-6	?	-13
Cc1ccccc1C(=O)NC1CCCCCCC1	-2	10	0	3657	30
CCOC(=O)N1CCC(n2c(=S)[nH]c3cc(OCC)c(OCC)cc3c2=O)CC1	-5	12	?	18805*	9
COC(=O)C1=C(C)NC(=O)NC1c1ccc(OC)c(OC)c1 (stereo not given)	2	-5	0	2877	-6
C[C@H]1CN([C@@H](C)CO)S(=O)(=O)c2ccc(C#Cc3ccccn3)cc2O[C@@H]1CN(C)C(=O)C1CC1	-2	4	1	3511	-4
Clc1ccccc1OCCn1ccnc1	2	-3	0	20725*	3
Cc1nn(-c2cc(C)c3ccccc3n2)c2c1CCC2	0	-9	6	20384*	11
C[C@H]1CN(CCc2ccccc2)C(=O)[C@@H]1CC(=O)Nc1ccc(Br)cc1	-5	9	0	2852	-2
O=[n+]1c2c(n([O-])c3ccccc31)CCCC2	0	-1	0	16483*	2
FC(F)(F)c1nnc2sc(-c3ccncc3)nn12	-5	4	?	19007*	2
COc1cccc(N=Nc2ccc3ccccc3c2O)c1	17	76*	-2	2860	15
COC(=O)C(O)(c1ccc(NC(=O)Oc2ccccc2)cc1)C(F)(F)F (stereo not given)	1	-19	0	2240	-4
CCC(C)(C)n1nnnc1C(c1ccccc1OC)N1CCN(C(=O)c2ccco2)CC1 (stereo not given)	-1	-16	1	5335	5
CCNC(=S)NNC(=O)c1cc(C)on1	0	-13	5	21335*	6
CCc1cccc(CC)c1N1C(=O)CSCC1=O	-7	0	0	3115	-5
CCCNC(=O)C1(C)CCCN(Cc2ccc(-c3ccccn3)cc2)C1 (stereo not given)	3	.	0	3015	-11
CN(Cc1ccccc1)C(=O)COC(=O)CCN1C(=O)C2CC=CCC2C1=O (stereo not given)	-4	7	0	3873	-6
CC(C)COC(=O)CCn1[nH]c(=O)c2ccccc2c1=O	0	1	?	22405*	1
Cc1cc(-c2ccccc2)nc(Nc2nc3c(C)cccc3c(=O)[nH]2)n1	-8	-29	0	5424	6
CN1CCC(N2CCN(C3CN(Cc4cn(Cc5ccc(C(F)(F)F)cc5)nn4)S(=O)(=O)C3)CC2)CC1 (stereo not given)	8	.	0	5952	-4
Cc1noc(C)c1S(=O)(=O)Nc1ccc2c(c1)CC(=O)N([C@H](C)CO)C[C@H](C)[C@@H](CN(C)CC1CC1)O2	-3	4	-1	4105	-15
N#C/C(=C/c1ccc(N2CCCCCC2)o1)c1cccc(F)c1	-1	-43	4	28830*	2
Cc1cccc(OC(=O)N2CCOCC2)c1	-3	1	-1	24289*	0
O=C1/C(=C/c2ccc([N+](=O)[O-])cc2)C=C(c2ccccc2)N1c1ccc(O)cc1	-14	15	1	22121*	-4
Cc1ccnc(SCC(=O)N2CCN(c3ccccc3)CC2)n1	-6	0	2	21477*	3
SMILES	Anthrax LF prot	MazEF act	BoNT A protease	Autofluor counter	BoNT F protease
Nc1c(C(=O)N2CCCCC2)sc(=S)n1-c1ccccc1	0	-6	-1	21338*	-2
CCCCC(CC)C1OCC(CN2CCCC2)O1 (stereo not given)	-3	8	?	19353*	11
Cc1ccsc1CN1CCN(c2ccccn2)CC1	-2	3	3	21639*	8
C/C(=N/NC(=O)c1cnccn1)c1ccncc1	1	7	0	4710	-6
CCOC(=O)c1nn(-c2ccc(Br)cc2)cc1C(=O)c1cccc2ccccc12	2	-9	-2	20527*	-4
COCCNC(=O)C1CCCN(C(=O)c2ccc(C(F)(F)F)nc2C)CC1 (stereo not given)	-8	.	0	3927	4
O=C(CCc1nc2ccccc2c(=O)[nH]1)Nc1nnc(SCc2ccccc2F)s1	-6	-48	0	4155	-9
CCCCN1CC(=O)N2[C@@H]3c4cc(Br)ccc4OC[C@@H]3[C@H](C(=O)OCC)[C@]2(C)C1=O	0	62*	0	2947	6
CCNC(=O)CSc1nnc(-c2ccc(OC)cc2)n1CC(C)C	-10	5	3	21420*	2
Cc1c(NC(=O)C(C)Sc2nc3ccccc3c(=O)n2CCO)c(=O)n(-c2ccccc2)n1C (stereo not given)	-1	12	-7	21769*	-5
O=C1CCCN1CC(O)CS(=O)(=O)c1ccc(Cl)cc1 (stereo not given)	1	2	1	22765*	0
CCCc1cc(C(=O)OC)c(NC(=O)CCCC(=O)O)s1	3	-6	0	4683	-2
Cc1cc(NC(=O)c2cc(-c3ccco3)on2)nn1Cc1ccc(Cl)cc1	-1	0	0	8286	-5
Cc1cccn2c(=O)c3cc(C(=O)NCc4ccco4)c(=N)n(CCc4ccccc4)c3nc12	-9	54*	1	4935	-9
COC(=O)c1ccccc1NC(=O)Oc1ccc(F)cc1	-3	-4	-1	16560*	-3
CC(C)c1ccc(/C=C2\SC(=S)N(CCC(=O)N3CCCCC3CCO)C2=O)cc1 (stereo not given)	0	-2	0	6042	-6
N#Cc1ccc(COC(=O)c2ccc3c(=O)[nH]c(CN4CCOCC4)nc3c2)cc1	0	-1	0	23349*	0
COc1ccc(CNC(=O)Cn2cnc3c(=O)n(C)c(=O)n(C)c32)cc1	0	-1	-3	21079*	-4
CC1CN(C2CCN(S(=O)(=O)c3ccccc3)CC2)CC(C)O1 (stereo not given)	4	-9	4	7570	0
Cc1ccccc1OCC(=O)Nc1ccccc1-c1ccccc1	-10	-8	0	3767	-8
COc1ccc(C(=O)c2c[nH]c(C(=O)N=CN(C)C)c2)cc1	6	-1	0	4933	1
O=C(NCCOc1ccccc1F)C1CCC(=O)N(CCc2cccc(F)c2)C1 (stereo not given)	-3	-5	-1	4697	-5
Cc1nnc(SCCn2c(N3CCC(C)CC3)nc3c2c(=O)[nH]c(=O)n3C)s1	0	-3	2	16118	3
O=C(O)CCN1C(=O)c2ccc(Oc3ccc4c(c3)C(=O)N(CCC(=O)O)C4=O)cc2C1=O	-2	2	0	19401*	0
Cn1nc(C2CC2)cc1NC(=O)C1(C)CCN1C(=O)Cc1ccc(-c2ccccc2)cc1 (stereo not given)	3	.	0	3612	0
CC(=O)NCCn1c(SCC(=O)NCCC(C)C)nc2ccccc2c1=O	0	-1	-4	23356*	-3
Nc1cc2c(cc1N)-c1ccccc1C2	-9	5	2	3250	-22
COc1ccc(Cl)cc1NC(=O)c1cnc2sccn2c1=O	5	-15	0	6294	0
CCC1C(=O)NCCN1C(=O)c1ccc2nc(Cc3cccc(Cl)c3)oc2c1 (stereo not given)	-4	2	0	6221	6
